Assay outcomes from PubChem BioAssay.
MCL1-BIM inh – inhibitors of MCL1 binding to BIM-BH3, primary screen, biochemical, fluorescence polarization; inhibition, % at 10.9 µM; Induced myeloid leukemia cell differentiation protein Mcl-1 (Homo sapiens), Q07820; GST-MCL1 / FITC-Bim-BH3 fluorescence polarization; actives 0.68% (n = 320,000); AID 2057, 2009;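 active = inhibition above the mean inhibition of all tested compounds plus 3 SD, set per campaign, cut at about 40% in these data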;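 note: 0% = DMSO wells and 100% = unlabeled Bim-BH3 peptide control; higher means more loss of mP so more displacement of Bim peptide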
Mcl-1 Bim block – inhibitors of Bim peptide binding to Mcl-1, primary screen, biochemical, bead-based flow cytometry, multiplex. Induced myeloid leukemia cell differentiation protein Mcl-1 (Homo sapiens), Q07820. Bim peptide-Mcl-1 binding. inhibition, % at 10 µM. actives 0.1% (n = 190,000); in the data active = inhibition above about 40%;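 note: 0% = no compound tracer wells and 100% = peptide blocker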
Mcl1 Noxa PPI – Mcl-1/Noxa binding inhibitors, primary screen, biochemical, TR-FRET, 1536-well; Induced myeloid leukemia cell differentiation protein Mcl-1 (Homo sapiens), Q07820; TR-FRET Mcl-1/Noxa peptide binding, 2 h; inhibition, % at 21.7 µM; actives 1.5% (n = 220,000); AID 1022, 2008;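 active = compounds that cut the protein-peptide binding signal by more than 50% relative to plate controls in a single-dose test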;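 note: His-tagged Mcl-1 with rhodamine Noxa BH3 peptide and terbium anti-His antibody; 0% = Mcl-1 plus Noxa peptide wells and 100% = peptide-only wells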
Mcl1 Bid PPI – Mcl-1/Bid binding inhibitors, primary screen, biochemical, TR-FRET, 1536-well. Induced myeloid leukemia cell differentiation protein Mcl-1 (Homo sapiens), Q07820. TR-FRET Mcl-1/Bid-Dy647 peptide binding. inhibition, % at 21.7 µM. actives 0.97% (n = 220,000);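 active = compounds that cut the binding signal by more than half at the single screening dose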;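 note: His-tagged Mcl-1 with europium anti-His antibody binding Bid BH3 peptide; 0% = Mcl-1 plus peptide wells and 100% = peptide-only wells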
BCLXL inh – inhibitors of human Bcl-xL, primary screen, biochemical, fluorescence polarization, HTS | Bcl-2-like protein 1 (Homo sapiens), Q07817 | GST-Bcl-xL / FITC-Bim BH3 peptide fluorescence polarization | inhibition, % at 10.9 µM | actives 0.7% (n = 320,000);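 active = inhibition above the mean of all tested compounds plus 3 SD, cutoff set per campaign, cut at about 30% in these data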;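 note: 0% = DMSO wells and 100% = unlabeled Bim-BH3 peptide competitor; inhibitors lower millipolarization by displacing the labeled peptide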
GLD-1 TGE inh – GLD-1/TGE RNA complex disruptors, primary screen, biochemical, fluorescence polarization; purified GLD-1 + fluorescein TGE RNA; AID 2280, 2010; actives 0.44% (n = 320,000); inhibition, % at 5.96 µM;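 active = percent inhibition above a per-plate cutoff, the plate mean of test compounds plus 3 SD, cut at about 30% in these data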;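 note: 0% = DMSO wells with GLD-1 and probe and 100% = wells lacking GLD-1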
Target sequence (Q17339 whole entry, looked up): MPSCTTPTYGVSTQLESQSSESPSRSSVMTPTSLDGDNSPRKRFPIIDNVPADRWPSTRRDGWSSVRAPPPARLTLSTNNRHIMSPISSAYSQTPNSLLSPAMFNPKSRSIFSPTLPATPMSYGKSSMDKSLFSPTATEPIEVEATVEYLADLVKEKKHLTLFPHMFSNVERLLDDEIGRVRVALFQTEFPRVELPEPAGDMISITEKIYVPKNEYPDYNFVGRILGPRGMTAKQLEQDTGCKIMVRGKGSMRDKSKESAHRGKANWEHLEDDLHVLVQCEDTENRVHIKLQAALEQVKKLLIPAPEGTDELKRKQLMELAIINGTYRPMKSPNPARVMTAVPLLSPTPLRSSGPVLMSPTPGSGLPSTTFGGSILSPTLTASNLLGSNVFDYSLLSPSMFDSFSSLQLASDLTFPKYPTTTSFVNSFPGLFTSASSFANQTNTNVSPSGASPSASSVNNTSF
Active calls of the source: *; . = no result shown. This is a sample that favours compounds with a hit; in the whole collection about 2.3% have one here.

SMILES	MCL1-BIM inh	Mcl-1 Bim block	Mcl1 Noxa PPI	Mcl1 Bid PPI	BCLXL inh	GLD-1 TGE inh
COc1ccc(NC(=O)c2ccco2)cc1NC(=O)c1ccccc1[N+](=O)[O-]	-1	.	.	.	-4	11
O=C(CN1C(=O)CSCC1=O)Nc1ccc2c(c1)OCO2	10	-5	53*	-24	6	6
COc1cc(OC)cc(C(=O)NNC(=O)CCC(=O)c2cc(C)sc2C)c1	.	.	.	.	.	1
O=C1c2ccc([N+](=O)[O-])cc2NC(c2ccco2)N1/N=C/c1ccco1 (stereo unspecified)	-13	.	84*	-24	-4	-2
O=c1[nH]c(C(F)(F)F)nc2ccc3ccccc3c12	-1	.	.	.	5	0
CCC(C)NCCOCCSc1ccc(Cl)cc1 (stereo unspecified)	5	-5	4	52*	5	-1
Cc1c(N/C=C(\Cl)C(=O)C(F)(F)F)c(=O)n(-c2ccccc2)n1C	-6	0	2	-25	-3	-2
COc1ccc(CCNc2ncnc3c2[nH]c2cc(OC)c(OC)cc23)cc1OC	-1	.	66*	-8	-2	5
CCCCOC(=O)Nc1ccc(C(N)=O)cc1	2	-6	12	-6	7	-9
COc1ccc2c3c(cccc13)OC2=O	-1	.	.	.	0	0
CC(C)(C)c1ccc(S(=O)(=O)N2CCN(C(=O)C3CCC3)CC2)cc1	2	.	.	.	1	4
Cc1ccc(Nc2nc3ccccc3s2)c(C)c1	1	0	26	-2	3	8
CCOCCn1c(N2CCCC2)nc2c1c(=O)n(C)c(=O)n2C	4	.	.	.	3	-2
COc1ccc2c(c1)SCCC2=O	-12	-2	12	-2	-2	1
O=C(CCC(=O)c1cccs1)NCc1ccccc1Cl	.	.	.	.	.	4
Cc1c(/C=N/Nc2ccc(F)cc2)c(O)n(C)c(=O)c1C#N	8	0	60*	-32	7	-6
COc1cc(SC)ccc1C(=O)Nc1cccc(S(=O)(=O)NC2=NCCCCC2)c1	2	.	.	.	5	165*
CC(=O)N1CCN(c2nc(-c3ccco3)c3c(c2C#N)CC(C)(C)SC3)CC1	8	-3	17	-18	12	5
Cc1nc2cc(N3CCCCC3)c(NC(=O)c3ccncc3)cc2c(=O)n1Cc1ccc(Cl)cc1	-2	2	11	57*	-1	-1
COC(=O)c1ccc(OC(=O)CCN2C(=O)C3C4c5ccccc5C(c5ccccc54)C3C2=O)cc1 (stereo unspecified)	1	-10	10	52*	4	8
S=C(Nc1ccc2nc(-c3ccccn3)c(-c3ccccn3)nc2c1)N1CCCCCC1	41*	3	-3	-62	35*	15
CC(NC(=O)c1cc(F)c(F)cc1Cl)C1CC2CCC1C2 (stereo unspecified)	39	.	.	.	41*	0
O=C(Nc1ccc(Oc2c(F)c(F)c(F)c(F)c2F)cc1)OC1CCN2Cc3ccccc3N=C12 (stereo unspecified)	9	.	-2	0	4	7
CCOC(=O)c1cc2occc2n1CC(=O)NC1CCCCC1C (stereo unspecified)	6	-1	13	99*	4	-9
COc1ccc(OC)c(-n2c(N)c(C(=O)NCC3CCCO3)c3nc4ccccc4nc32)c1 (stereo unspecified)	.	0	15	93*	.	.
SMILES	MCL1-BIM inh	Mcl-1 Bim block	Mcl1 Noxa PPI	Mcl1 Bid PPI	BCLXL inh	GLD-1 TGE inh
O=C(NN1C(=O)/C(=C/C=C/c2ccco2)SC1=S)c1ccccc1O	38	.	101*	60*	14	-12
CCOC(=O)c1[nH]cnc1C(=O)Nc1ccncc1	1	-1	-11	83*	-2	6
Cc1ccccc1NC(=O)CSc1nnc(C2CC2)n1CC1CCCO1 (stereo unspecified)	4	.	.	.	0	0
CCN(CC)c1ccc(/C=C(\C#N)C(=O)c2ccc(Br)cc2)cc1	45*	.	-15	-11	52*	63*
COc1cc(OC)c(CN2CCCN(C)CC2)cc1Br	-6	.	.	.	-2	-11
C=CC1=C2C=C(C3CC3)N(C3CC3)C=C2C(=O)C(C)(OC(=O)c2ccco2)C1=O (stereo unspecified)	28	.	.	.	31*	16
Nc1nnc(SCC(=O)N2CCN(c3ccccc3)CC2)n1-c1ccccc1	2	0	41	97*	-4	11
CCC(=O)N(C1=C(NC)C(=O)c2ccccc2C1=O)C(C)C	7	0	1	-42	2	0
CCOC(=O)c1ccc(NS(=O)(=O)c2c(C)[nH]c(C)c2C(=O)N2CCCCC2)cc1	6	.	.	.	14	-3
Cc1cc(/C=N/NC(=O)c2ccncc2)c(C)n1-c1ccccc1	-2	-4	18	-23	-3	3
CC(C)c1[nH]nc2c1C(c1cccnc1)C(C#N)=C(N)O2 (stereo unspecified)	0	-2	3	92*	2	7
O=[N+]([O-])c1ccc(-c2c[nH]c(=S)[nH]2)cc1	12	.	95*	-36	11	-4
CCCn1c(C)nc2c(c1=O)c1nc3ccccc3nc1n2CCC1=CCCCC1	16	0	11	6	21	10
NC(=O)c1ccc(Oc2cccc3cccnc23)c([N+](=O)[O-])c1	29	2	34	-40	33*	6
Cc1sc(NC(=O)c2ccccc2)c(C(=O)N2CCN(C)CC2)c1C	-3	0	38	86*	0	2
O=C(Nc1ccc(CCC(=O)N2CCCC2)cc1)c1ncn[nH]1	9	-4	22	96*	6	2
CC1CN(S(=O)(=O)c2cccc(C(=O)N(Cc3nnc(-c4ccccc4Cl)o3)C3CC3)c2)CC(C)O1 (stereo unspecified)	4	.	.	.	5	8
Cc1cc2cc(C(c3nnnn3Cc3ccccc3)N3CCc4ccccc43)c(=O)[nH]c2cc1C (stereo unspecified)	34	0	-31	-56	31*	9
O=C(NCCN1CCCC1=O)C1CCC(=O)N(CCc2cccc(F)c2)C1 (stereo unspecified)	2	.	.	.	4	10
O=C1N/C(=N/Nc2ccccc2)S/C1=C\c1ccccc1	19	-5	97*	-56	6	-3
